Only a selection was taken, and hits are over-represented in it overall.
Sa growth 42C: blocks Staphylococcus aureus growth; S. aureus RN4220 growth, OD600, 20 h, 42 °C; hits give low values; relative growth, % (test concentration not listed); 170,000 tested, 0.53% active;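 active = relative growth at most 50% at the other temperature and 20+ points below 30 °C, or under 10% at both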
S aureus helic: blocks Staphylococcus aureus DNA helicase; purified S. aureus helicase, fluorescence unwinding assay; inhibition, % (no concentration beside the values); 120,000 tested, 0.05% active; in the data active = inhibition above about 25%, passing the limit was not always enough;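 note: 0% = mean of negative control wells and 100% = mean of positive control wells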
* = called active by the depositor; i = inactive; · = no result given.

SMILES | Sa growth 42C | S aureus helic
CC(NC(=O)c1ccc(Br)o1)C1CC2CCC1C2 (stereo not given) | 89 | -19
O=C(NCc1cccnc1)c1ccc(Br)cc1 | · | 18
Cc1nc2c(C(=O)NCCc3ccc(Cl)cc3)c[nH]n2c(=O)c1Cc1ccc(Cl)cc1 | 1.2* | ·
Cc1cccc(C)c1NC(=O)CN1C(=O)c2ccccc2S1(=O)=O | 96 | 40
CCS(=O)(=O)c1nnnn1-c1ccccc1 | 0.1* | -3
O=C(Nc1nnc(C(F)(F)F)s1)c1ccccc1 | 55 | 13
COc1ccc(-c2n[nH]c(C(F)(F)F)c2-c2cc3ccccc3o2)c(O)c1 | 3.9* | 28
Nn1c(SCc2cc(=O)oc3cc(O)c(O)cc23)nnc1-c1ccncc1 | 68 | 25
S=c1[nH]c2c(Cl)cc(Cl)cc2o1 | 3.3* | -4
CN1C(=O)C(C)(C)c2cc(S(=O)(=O)NCc3ccc(C(=O)Nc4ccc(Cl)cc4)cc3)ccc21 | 124 | ·
CN(C)c1c[nH]c(=O)[nH]c1=O | 96 | 5
CC(N)c1ccc(-c2ccccc2)cc1 (stereo not given) | 96 | -11
Cc1cc(=O)n(C)c(=O)n1CCN(C)C | 89 | 1
CCOC(=O)c1c(-c2c(Cl)cccc2Cl)noc1N | 104 | ·
CO[C@H]1C=CO[C@@]2(C)Oc3c(C)c(O)c4c(O)c(c(C=NN5CCN(C6CCCC6)CC5)c(O)c4c3C2=O)NC(=O)C(C)=CC=C[C@H](C)[C@H](O)[C@@H](C)[C@@H](O)[C@@H](C)[C@H](OC(C)=O)[C@@H]1C | 3.9* | ·
CCCCCCNC(=O)n1cc(F)c(=O)[nH]c1=O | 1.1* | ·
CCOCN(C(=O)Cn1cnc2ccccc21)c1c(C)cccc1CC | · | -1
CC(=O)c1ccc(NC(=O)c2cc3sccc3n2Cc2ccc(F)cc2)cc1 | 107 | ·
NC(=O)N/N=C/c1ccc(-c2ccc(Cl)cc2)o1 | 93 | 8
CCC(C)NC(=O)[C@@H]1CCCN1S(=O)(=O)c1ccccc1C(F)(F)F (stereo not given in full) | 108 | 10
CC(=O)Nc1ccc(S(=O)(=O)Nc2ccc([N+](=O)[O-])cc2)cc1 | 77 | ·
CCN(CC)S(=O)(=O)c1ccc(C(=O)Nc2nc3c(F)cc(F)cc3s2)cc1 | · | 5
O=C(Cc1ccc(Cl)cc1)NCC1COC2(CCCC2)O1 (stereo not given) | 104 | 10
O=S(=O)(Nc1ccc(O)c2ccccc12)c1ccccc1 | 5.0* | 2
COc1ccccc1C(=O)CSc1ccc(Cl)cc1 | 6.6* | -17
SMILES | Sa growth 42C | S aureus helic
O=C(N[C@H](CO)[C@H](O)c1ccc([N+](=O)[O-])cc1)C(Cl)Cl | -0.1* | ·
O=C(NCc1cccnc1)/C(=C\c1cccc(Oc2ccccc2)c1)S(=O)(=O)c1ccccc1 | -1.3* | 17
COc1ccc(-c2nc(N)sc2-c2ccccc2)cc1 | · | 16
CCn1cc(C(=O)NCc2cccnc2)c(=O)c2cc(S(=O)(=O)N3CCCC3)ccc21 | 106 | -21
CS(=O)(=O)C1=NN2C(=N)/C(=C\c3ccc(-c4ccc(Cl)cc4)o3)C(=O)N=C2S1 | 42 | -15
O=C(CSc1ccc(Cl)cc1)c1ccc[nH]1 | 113 | 11
COc1ccc(-c2nc3c(=O)n(C)c(=O)nc-3n(C)n2)cc1OC | 53 | -1
COc1ccc(C(=O)O)cc1NC(=S)NC(=O)Cc1ccc(Cl)cc1 | 87 | 4
Cc1c(C#N)c(N)n(Cc2cc(C(F)(F)F)cc(C(F)(F)F)c2)c1C | -0.1* | 14
O=C1c2ccccc2C(=O)c2c1oc1c3c(ccc21)OCN(CCC1=CCCCC1)C3 | 7.0* | 6
Nn1c(Cc2ccccc2F)nnc1SCc1cc(=O)oc2cc(O)c(O)cc12 | 139 | 55*
CO[C@@H]1[C@@H](O[C@@H]2O[C@H](C)[C@@H](O[C@H]3C[C@@](C)(O)[C@H](O)[C@H](C)O3)[C@H](N(C)C)[C@H]2O)[C@@H](CC=O)C[C@@H](C)[C@@H](O[C@H]2CC[C@H](N(C)C)[C@@H](C)O2)/C=C/C=C/C[C@H](C)OC(=O)C[C@H]1O | 21 | ·
CN(c1ccccc1)S(=O)(=O)c1ccc(NC(=O)c2nc(S(C)(=O)=O)ncc2Cl)cc1 | -1.2* | ·
Cc1nnc(NC(=O)c2ccc(S(=O)(=O)N(CC(C)C)CC(C)C)cc2)o1 | 0.2* | 4
Cc1ccc(S(=O)(=O)/N=C2/C=C(Sc3ncn[nH]3)C(=O)c3ccccc32)cc1 | 2.1* | 23
Cc1ccc(CS(=O)(=O)c2ncc(Cl)c(C(=O)Nc3nc4ccc(C)cc4s3)n2)cc1 | 92 | ·
CCOC(=O)c1cc2ncc(C(F)(F)F)cc2s1 | 93 | ·
N#Cc1ccc(N2CCN(c3ccc(C(F)(F)F)cn3)CC2)nc1 | 113 | ·
Clc1cccc(-n2ncc3c(N4CCN(Cc5ccccc5)CC4)ncnc32)c1 | 84 | ·
O=C(Nc1ccc(Cl)c(Cl)c1)OCc1cccnc1 | 8.0* | 11
COc1ccc(S(=O)(=O)N(C)c2ccc(OCC(=O)Nc3cc(C)on3)cc2)cc1 | 85 | 10
Cc1ccc(C2(CC(=O)Nc3ccccc3C)CCOC(C)(C)C2)cc1 (stereo not given) | 93 | 6
O=C(COc1ccc(F)cc1)Nc1ccc2c(c1)OCCO2 | 98 | -11
CCc1c(C)sc2c1CCN(Cc1cccc(F)c1)C2c1ccccc1 (stereo not given) | -1.3* | ·
Cc1nc2ccn(Cc3cccs3)c(=O)c2cc1C(=O)NCc1ccccc1 | 116 | ·
COc1ccc(Br)cc1CNC(=O)CN1CCSc2ccccc21 | 109 | ·
CN1C(=O)S/C(=C/c2ccc(-c3ccc(C(=O)O)c(Cl)c3)o2)C1=O | 58 | 12
Cc1onc(-c2ccccc2)c1C(=O)NC1CCCCC1NC(=O)c1c(-c2ccccc2)noc1C (stereo not given) | 100 | -18
Cc1cc(Cl)cc(C)c1OCCn1ccnc1 | 19 | 0
COc1cc(NC(=O)N2CCC3(CC2)Nc2cc(F)ccc2-n2cccc23)cc(OC)c1OC | 98 | ·
